# PubChem BioAssay (NCATS)
# Several values for one entry are separate records, joined by “and”; a condition that tells them apart may be missing. Equal entries are not always repeated. Inconclusive results are not listed. Entries that show only a call come without a potency. Activity calls are given as the source filed them. Unless noted, the call rests on the fitted dose curve; in most records, active means well fitted curve in the direction sought with a large enough effect; inconclusive means small, poorly fitted or top-dose-only effect, or another doubt; inactive means no such curve, though single readings can be large; an effect the other way counts as inactive or inconclusive.
# How the values were obtained:
# [1] = Cell Viability - Hek293 (AID 427;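 active means compounds whose dose-response curve shows a full or clear partial loss of cell viability, called from curve shape rather than a numeric limit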;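 further: potency means the concentration at half of the fitted maximal effect; cells exposed to compound for 40 hours at 37 °C before reading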); conditions: qHTS
# Procedure, shortened: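 qHTS, human embryonic kidney (adenovirus-transformed) cells; 40 hr cpd, 37 °C; CellTiter-Glo ATP luminescence. Norm: DMSO = 0, 100 uM tamoxifen = 100% inhibition. Hill-fit AC50.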
# [2] = Cell Viability - SK-N-SH (AID 435; calls by dose curve;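 further: potency means the concentration at half of the fitted maximal effect; compound exposure lasted 40 h at 37 °C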); conditions: SK-N-SH neuroblastoma cell viability qHTS
# Procedure, shortened: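 Human neuroblastoma line, 40 h exposure at 37 °C, ATP quantified via luciferase luminescence; DMSO and 100 uM tamoxifen define 0 and 100% inhibition for AC50 fitting.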
# [3] = Cell Viability - HUV-EC-C (AID 542); conditions: HUV-EC-C endothelial cell viability, qHTS; series mostly up to 92.2 µM; further: nearly all actives have a fitted effect of over 35% in size
# Procedure, shortened: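 HUV-EC-C normal human vascular endothelial cells, 1000 cells/well, pre-incubated 5 hr at 37 °C, then exposed to compounds for 40 hr at 37 °C in complete medium. Viability measured as intracellular ATP by CellTiter-Glo luminescence; AC50 from Hill fits.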
# [4] = Cell Viability - H-4-II-E (AID 543); conditions: H-4-II-E rat hepatoma viability; series mostly up to 92.2 µM; further: nearly all actives have a fitted effect of over 35% in size; further: potency means the concentration at half of the fitted maximal effect
# Procedure, shortened: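 Rat hepatoma H-4-II-E cells (1500/well) were plated, incubated 5 hr at 37 °C, then exposed to compounds for 40 hr at 37 °C. Cellular ATP was read by CellTiter-Glo luminescence; AC50 came from Hill-equation fits of concentration-response data.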
# [5] = Cellular Toxicity (caspase-3) Renal Proximal Tubule (AID 667); conditions: renal proximal tubule cells; series mostly up to 91.7 µM;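 further: cells exposed to compound for 16 hours at 37 °C before detection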
# Procedure, shortened: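 Caspase-Glo 3/7 read-out, rat primary kidney proximal tubule cells. Compound exposure 16 h, 37 °C; detection after 1 h at RT. Activity scaled to DMSO and 10 uM staurosporine.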
# [6] = molecular target: Cytochrome P450 3A4 (Homo sapiens) (UniProt P08684); test: qHTS Assay for Inhibitors and Substrates of Cytochrome P450 3A4 (AID 884); conditions: recombinant CYP3A4, Luciferin-PPXE luminescence; series mostly up to 57.1 µM; further: nearly all actives have a fitted effect of over 50% in size
# Procedure, shortened: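 20 nM human CYP3A4 with 25 uM Luciferin-PPXE (at KM) in 200 mM KPO4, preincubated 10 min with compound; NADPH regeneration started a 60 min RT reaction. Luciferin detected by luminescence, normalized to 57 uM ketoconazole as full inhibition.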
# [7] = MultiTox-Fluor Cytotoxicity Assay - LYMP1-002 - Dead Cells (AID 960); conditions: LYMP1-002 lymphoblastoid cells, dead-cell protease fluorescence; series mostly up to 46.1 µM; further: nearly all actives have a fitted effect of over 60% in size
# Procedure, shortened: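 Human lymphoblastoid cells (LYMP1-002), 2500/well in complete medium, were exposed to compounds for 16 hr at 37 C. Dead-cell protease activity was read as bis-AAF-R110 fluorescence (Ex/Em 485/520), normalized to DMSO and 15 uM tetraoctylammonium bromide; AC50 from Hill fits.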
# [8] = Cell Viability - LYMP2-004 (AID 966); conditions: LYMP2-004 lymphoblastoid cell viability, qHTS; series mostly up to 92.2 µM; further: nearly all actives have a fitted effect of over 65% in size
# Procedure, shortened: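 Human lymphoblastoid cells (2500/well) in complete medium were treated with compounds for 24 hr at 37 C, then intracellular ATP was measured by CellTiter-Glo luminescence. AC50 values came from Hill-equation fits of concentration-response data.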
# [9] = Cell Viability - LYMP2-005 (AID 967); conditions: LYMP2-005 lymphoblastoid cell viability; series mostly up to 92.2 µM
# Procedure, shortened: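 Luciferase-based ATP quantitation served as the viability measure in human lymphoblastoid LYMP2-005 cells exposed to test compounds for 24 h at 37 C in complete culture medium. Potency (AC50) was obtained by fitting concentration-response curves with the Hill equation.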
# [10] = Cell Viability - LYMP2-012 (AID 982); conditions: LYMP2-012 lymphoblastoid cell viability qHTS; series mostly up to 92.2 µM;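 further: cellular ATP by luciferase luminescence where a drop means cytotoxicity; cells exposed to compound for one day before reading; nearly all actives have a fitted effect of over 55% in size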
# [11] = Cell Viability - LYMP2-018 (AID 985); conditions: LYMP2-018 lymphoblastoid cells, viability (qHTS); series mostly up to 92.2 µM;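 further: compound exposure lasted 24 hr at 37 °C; nearly all actives have a fitted effect of over 50% in size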
# Procedure, shortened: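 Human lymphoblastoid cells (2500/well) were pre-incubated 5 hr at 37 C, then exposed to compounds for 24 hr at 37 C in complete medium. Viability was read as intracellular ATP by CellTiter-Glo luminescence; AC50 values came from Hill-equation fits.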
# [12] = Cell Viability - LYMP1-002 - Assay at 40 hr (AID 994); conditions: LYMP1-002 lymphoblastoid cell viability; series mostly up to 92.2 µM; further: nearly all actives have a fitted effect of over 60% in size
# Procedure, shortened: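 Human lymphoblastoid cells, 2500/well in complete medium, were preincubated 5 hr at 37 C, then exposed to compounds for 40 hr at 37 C. Intracellular ATP was read by CellTiter-Glo luminescence after 30 min at room temperature; AC50 from Hill-equation fits.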
# [13] = qHTS assay for small molecule agonists of retinoid X receptor alpha signaling (AID 588544; calls by dose curve); conditions: HEK293T RXRa-UAS-bla, beta-lactamase reporter, 18 h; 530 nm emission
# [14] = molecular target: Retinoic acid receptor RXR-alpha (Homo sapiens) (UniProt P19793); test: as above; conditions: HEK293T RXRa-UAS-bla, beta-lactamase reporter, 18 h; series mostly up to 76.7 µM
# [15] = qHTS assay for small molecule antagonists of retinoid X receptor alpha signaling (AID 588546; active means well fitted inhibition curve with a large enough effect in the signal ratio, with a control signal flat, not every such curve was filed as active; the % refers to the signal ratio;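 further: cells stimulated with 9-cis-retinoic acid as agonist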); conditions: HEK293T RXRa-UAS-bla, beta-lactamase ratio, antagonist mode; measured here: W530 green channel, cytotoxicity proxy
# Procedure, shortened: (§1)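 Beta-lactamase reporter inhibition, read as CCF4 fluorescence ratio (ex 405, em 460/530 nm) after 2 h at RT. HEK293T UAS-bla cells, 2500/well, were stimulated with 9-cis-RA at 500 or 100 nM final alongside test compound for 18 h at 37 C.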
# [16] = molecular target: Retinoic acid receptor RXR-alpha (Homo sapiens) (UniProt P19793); test: as above; conditions: HEK293T RXRa-UAS-bla, beta-lactamase ratio, antagonist mode
# Procedure, shortened: as §1
# [17] = molecular target: Tumor necrosis factor (Homo sapiens) (UniProt P01375); test: qHTS assay to identify small molecules that stimulate Tumor Necrosis Factor-alpha (TNF-alpha) secretion (AID 651757; active means well fitted curve in the direction sought with a large enough effect in the signal ratio; the % refers to the signal ratio); conditions: Human cells, HTRF 665/615 ratio; series mostly up to 92.2 µM
# Procedure, shortened: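 THP-1 cells were exposed to compounds for 17 hrs at 37 C, after which secreted TNF-alpha was measured by homogeneous HTRF (TR-FRET) using cryptate- and XL665-labeled anti-TNF-alpha antibodies, read after 3 hr at room temperature.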
# [18] = qHTS assay for environmental chemicals that activate the Aryl hydrocarbon Receptor (AhR) signaling pathway (AID 651777); conditions: 1A2-DRE human hepatoma cells, luciferase, 24 h; activation: stronger effect = higher value; further: nearly all actives have a fitted effect of over 15% in size; further: potency means the concentration at half of the fitted maximal effect
# Procedure, shortened: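 Human hepatoma 1A2-DRE cells stably carrying a DRE/CYP1A2 promoter–luciferase reporter, 1,200 cells/well, exposed to compound 24 hr at 37 C. Luciferase read by One-Glo luminescence after 30 min at room temperature; increased signal marks AhR activation.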
# [19] = qHTS assay for small molecule agonists of the antioxidant response element (ARE) signaling pathway measured by Nrf2-dependant transcriptional activity (AID 720636; active means well fitted curve in the direction sought with a large enough effect in the repeat runs; an effect the other way counts as inactive or inconclusive; further: potency means the concentration at half of the fitted maximal effect); conditions: ARE-luc HepG2, Nrf2 luciferase reporter, 16 h; series mostly up to 92.4 µM
# Procedure, shortened: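 ARE-luc HepG2 cells carrying an Nrf2-responsive luciferase reporter, in medium with 1% dialyzed FBS, exposed to compound for 16 hr at 37 C, 5% CO2. Luminescence read 30 min after ONE-Glo addition.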
# [20] = Cell Viability - SH-SY5Y (AID 544); conditions: SH-SY5Y neuroblastoma cell viability; viability change, negative = cytotoxic: at 92.2 µM (top of the series); further: nearly all actives have a fitted effect of over 55% in size; further: potency means the concentration at half of the fitted maximal effect
# Procedure, shortened: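 Human neuroblastoma SH-SY5Y cells (1500/well) in complete medium were exposed to compounds for 40 hr at 37 °C; intracellular ATP was then quantified by CellTiter-Glo luminescence after 20 min at room temperature. AC50 came from Hill-equation concentration-response fits.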
# Chain of Cytochrome P450 3A4 (Homo sapiens) (P08684 whole entry, looked up): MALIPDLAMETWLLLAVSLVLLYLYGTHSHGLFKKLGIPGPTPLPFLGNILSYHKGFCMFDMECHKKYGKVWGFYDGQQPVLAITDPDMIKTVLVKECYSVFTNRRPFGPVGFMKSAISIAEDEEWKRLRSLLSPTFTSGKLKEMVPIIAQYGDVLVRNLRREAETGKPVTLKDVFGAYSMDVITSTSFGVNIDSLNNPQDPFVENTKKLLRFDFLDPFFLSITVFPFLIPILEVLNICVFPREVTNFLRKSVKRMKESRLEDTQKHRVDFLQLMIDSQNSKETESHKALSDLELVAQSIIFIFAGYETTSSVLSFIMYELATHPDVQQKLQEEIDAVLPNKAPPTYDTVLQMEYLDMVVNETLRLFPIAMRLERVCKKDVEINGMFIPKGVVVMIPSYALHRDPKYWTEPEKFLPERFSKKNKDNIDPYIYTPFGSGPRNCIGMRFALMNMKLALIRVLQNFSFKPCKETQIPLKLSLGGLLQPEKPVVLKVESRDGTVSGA
# Chain of Tumor necrosis factor (Homo sapiens) (P01375 whole entry, looked up): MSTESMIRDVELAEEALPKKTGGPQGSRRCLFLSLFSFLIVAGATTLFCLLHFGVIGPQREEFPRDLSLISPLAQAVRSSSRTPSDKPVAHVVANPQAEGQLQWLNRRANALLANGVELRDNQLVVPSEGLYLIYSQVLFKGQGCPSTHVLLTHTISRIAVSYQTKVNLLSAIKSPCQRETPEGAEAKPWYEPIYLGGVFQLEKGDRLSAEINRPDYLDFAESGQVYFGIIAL
# Chain of Retinoic acid receptor RXR-alpha (Homo sapiens) (P19793 whole entry, looked up): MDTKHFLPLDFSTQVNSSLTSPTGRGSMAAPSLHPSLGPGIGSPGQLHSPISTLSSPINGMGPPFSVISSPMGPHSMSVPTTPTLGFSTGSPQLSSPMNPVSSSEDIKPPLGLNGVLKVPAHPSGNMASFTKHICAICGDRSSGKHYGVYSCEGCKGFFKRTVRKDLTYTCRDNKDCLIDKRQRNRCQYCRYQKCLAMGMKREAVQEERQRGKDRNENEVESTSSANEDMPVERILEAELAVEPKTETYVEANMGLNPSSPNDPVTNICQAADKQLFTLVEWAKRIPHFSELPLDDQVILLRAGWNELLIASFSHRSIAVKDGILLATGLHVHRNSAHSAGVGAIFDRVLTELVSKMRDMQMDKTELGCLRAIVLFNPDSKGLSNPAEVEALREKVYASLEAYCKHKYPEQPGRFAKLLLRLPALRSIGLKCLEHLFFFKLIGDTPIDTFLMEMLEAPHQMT
compound,measurement,setting,value
CC(C)(C)OOC(=O)c1ccccc1,Potency,[1],> 92 µM (inactive)
same,Potency,[2],> 92 µM (inactive)
same,Potency,[3],inactive
same,Potency,[4],inactive
same,outcome,[5],inactive
same,Potency,[6],inactive
same,Potency,[7],inactive
same,Potency,[8],inactive
same,Potency,[9],inactive
same,Potency,[10],inactive
same,Potency,[11],inactive
same,Potency,[12],inactive
same,max response,[13],3.54% and -7.62%
same,outcome,[14],inactive
same,max response,[15],-18.8% and -11.9%
same,max response,[16],2.22% (inactive) and 6.61% (inactive)
same,outcome,[17],inactive
same,activation,[18],-1.19% (inactive) and 0.23% (inactive)
same,Potency,[19],inactive
Clc1ccc(C(Cl)(Cl)Cl)cc1Cl,Potency,[1],> 92 µM (inactive)
same,Potency,[2],> 92 µM (inactive)
same,Potency,[3],inactive
same,Potency,[4],inactive
same,Potency,[20],inactive
same,outcome,[5],inactive
same,Potency,[6],inactive
same,Potency,[8],inactive
same,Potency,[9],inactive
same,Potency,[10],inactive
same,Potency,[11],inactive
same,Potency,[12],inactive
same,max response,[13],-3.09%
same,outcome,[14],inactive
same,max response,[15],-6.09%
same,max response,[16],-3.13% (inactive)
same,outcome,[17],inactive
same,activation,[18],-0.831% (inactive)
same,Potency,[19],inactive
O=C(O)CBr,Potency,[1],> 92 µM (inactive)
same,Potency,[2],> 92 µM (inactive)
same,Potency,[3],inactive
same,Potency,[4],inactive
same,Potency,[20],inactive
same,outcome,[5],inactive
same,Potency,[6],inactive
same,Potency,[8],inactive
same,Potency,[9],inactive
same,Potency,[10],inactive
same,Potency,[11],inactive
same,Potency,[12],inactive
same,max response,[13],-13.9%
same,outcome,[14],inactive
same,max response,[15],-7.96%
same,max response,[16],-0.759% (inactive)
same,outcome,[17],inactive
same,activation,[18],-0.817% (inactive)
same,Potency,[19],inactive
Nc1cc(Cl)ccc1O,Potency,[1],> 92 µM (inactive)
same,Potency,[2],> 92 µM (inactive)
same,Potency,[4],inactive
same,"viability change, negative = cytotoxic",[20],-87.6% (active)
same,outcome,[5],inactive
same,Potency,[6],inactive
same,Potency,[7],inactive
same,Potency,[8],inactive
same,Potency,[9],inactive
same,Potency,[10],inactive
same,Potency,[11],inactive
same,max response,[15],-1.3%
same,max response,[16],-9.48% (inactive)
same,Potency,[18],44.7 µM (active)
same,Potency,[19],21.1 µM (active)
CC(C)OS(C)(=O)=O,Potency,[1],> 92 µM (inactive)
same,Potency,[3],inactive
same,Potency,[4],inactive
same,Potency,[20],inactive
same,Potency,[6],inactive
same,Potency,[8],inactive
same,Potency,[10],inactive
same,Potency,[11],inactive
same,Potency,[12],inactive
same,max response,[13],-2.85%
same,outcome,[14],inactive
same,max response,[15],5.36%
same,max response,[16],0.937% (inactive)
same,outcome,[17],inactive
same,activation,[18],1.58% (inactive)
same,Potency,[19],inactive
O=[N+]([O-])/C=C/c1ccccc1,Potency,[4],5.01 µM (active)
same,Potency,[20],12.6 µM (active)
same,outcome,[5],inactive
same,Potency,[6],inactive
same,Potency,[7],inactive
same,Potency,[9],inactive
same,Potency,[12],inactive
same,max response,[13],-4.59%
same,outcome,[14],inactive
same,max response,[15],-11.2%
same,max response,[16],-0.636% (inactive)
same,outcome,[17],inactive
same,Potency,[19],inactive
Oc1cccc(Cl)c1Cl,Potency,[1],> 92 µM (inactive)
same,Potency,[2],> 92 µM (inactive)
same,Potency,[3],inactive
same,Potency,[4],inactive
same,Potency,[20],inactive
same,outcome,[5],inactive
same,Potency,[6],inactive
same,Potency,[7],inactive
same,Potency,[8],inactive
same,Potency,[9],inactive
same,Potency,[10],inactive
same,Potency,[11],inactive
same,Potency,[12],inactive
same,max response,[13],-10%
same,outcome,[14],inactive
same,max response,[15],-4.72%
same,max response,[16],-5.77% (inactive)
same,outcome,[17],inactive
same,activation,[18],0.0475% (inactive)
same,Potency,[19],inactive
